# Results: paper PMC7819943, “Rice protein-binding microarrays: a tool to detect cis-acting elements near promoter regions in rice”
# The full ranking holds about 35,000 sequences; the median of “fluorescence intensity (a.u.)” is about 10,000, and the highest 2% start at about 52,000. What follows is part of a selection rich in the highest values, with near analogues and random picks from the rest.
# Target: T1, OsWOX13 (Oryza sativa, UniProt Q5QMM3 1-267)
# T1 sequence: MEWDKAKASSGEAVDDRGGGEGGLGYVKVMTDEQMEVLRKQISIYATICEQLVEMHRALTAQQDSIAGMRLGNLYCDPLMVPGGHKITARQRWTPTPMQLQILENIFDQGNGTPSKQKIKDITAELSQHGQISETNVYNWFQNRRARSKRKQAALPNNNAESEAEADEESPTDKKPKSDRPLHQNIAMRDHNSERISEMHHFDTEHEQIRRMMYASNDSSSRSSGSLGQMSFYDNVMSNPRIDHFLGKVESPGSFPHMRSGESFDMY
# Experiment: protein-binding microarray (RPBM); PBS, 2% BSA, 51.3 ng/ul salmon testes DNA, 50 uM zinc acetate, 200 nM TF, 25 C, 1 h; high values mean tight binding
# Details: protein: recombinant; tags: N-terminal polyhistidine and DsRed monomer fusion (pET32a); label: CyDye5-dUTP incorporated in the synthesized complementary strand; 3' TTTTT single-stranded linker to array surface; dsDNA, one strand shown
# In short: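 The binding signal for each feature is its fluorescence intensity in arbitrary units. An Axon 4000B scanner was used to read a custom Agilent array that had been made double-stranded with Cy5-dUTP primer extension, blocked with 2% BSA, incubated at 25 °C for 1 h with 200 nM protein in PBS, 2% BSA, salmon testes DNA and 50 µM zinc acetate, and washed. The protein was an N-terminal polyhistidine–DsRed transcription factor fusion from E. coli BL21-CodonPlus, purified on Ni–NTA.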
row,Sequence,binding signal
1,ATATTTTGATTGAATATGACGTATCCTAGTAATTTGGACCCGGAGTCACCTAGTGCAG,59700 fluorescence intensity (a.u.)
2,GCTAATTAAATTAATAATTCATCTTAGGAATCACAGCGTCCGGAGTCACCTAGTGCAG,39000 fluorescence intensity (a.u.)
3,ATTAATTAATTAGTGATCATACATAATTGAGGTGATTTATCGGAGTCACCTAGTGCAG,65000 fluorescence intensity (a.u.)
4,TATATATGAGCTATTAGATTGGCTATGGATGAATTGGAGCCGGAGTCACCTAGTGCAG,4900 fluorescence intensity (a.u.)
5,ATCCCTAATACGATTTACATGATTAGAGGAGAGACAATTTCGGAGTCACCTAGTGCAG,4470 fluorescence intensity (a.u.)
6,ATTAAAACTTAATTAAATATACTAATAGCTTTCTCATTTTCGGAGTCACCTAGTGCAG,7350 fluorescence intensity (a.u.)
7,CTTAATAACTTTCTCGGATTTAATGTGTGACTCACCATTCCGGAGTCACCTAGTGCAG,3340 fluorescence intensity (a.u.)
8,ATAACTAATATAATCGAACCTGCCTCACTTAATATGTGGCCGGAGTCACCTAGTGCAG,4830 fluorescence intensity (a.u.)
9,TATGCAGTTTTACAATAATTTAATTAAAGTACAGTTTTGTCGGAGTCACCTAGTGCAG,5420 fluorescence intensity (a.u.)
10,GAGGGCAAGGCCCAGGGAAGCATATCTTGATAGTCGATATCGGAGTCACCTAGTGCAG,65500 fluorescence intensity (a.u.)
11,TGAGCTGATTGATCGTCTGAAGGGTGTCTGATTGTCAAGTCGGAGTCACCTAGTGCAG,52800 fluorescence intensity (a.u.)
12,TTATACAAATTATACCTGTTAATTATTGTGATTGTTTGGTCGGAGTCACCTAGTGCAG,36800 fluorescence intensity (a.u.)
13,GTCTAATTGTGATTTTATATTTTAATTAATTATATATTGTCGGAGTCACCTAGTGCAG,34800 fluorescence intensity (a.u.)
14,TAGGTGATTAGTTGATTAATTAATCTTGAGCTCCTCCTAACGGAGTCACCTAGTGCAG,58800 fluorescence intensity (a.u.)
15,TTTTGTAACTGATCGTTATTAGATCGGATTTGTTCATTGTCGGAGTCACCTAGTGCAG,3360 fluorescence intensity (a.u.)
16,ATAGTGATAGGTCTGTCAATGCAGTGAGGTCCTGAAAACCCGGAGTCACCTAGTGCAG,8210 fluorescence intensity (a.u.)
17,ATAATTAGACTTCTTGTTGCCTTCACCTATTTTAACACATCGGAGTCACCTAGTGCAG,13000 fluorescence intensity (a.u.)
18,CCGTGATTAGCGACATTGCTGTGTGCAACGTTTGTTCCTTCGGAGTCACCTAGTGCAG,37600 fluorescence intensity (a.u.)
19,TGGATTGAGATATTTATTTATGATGATCACATCTGCACCTCGGAGTCACCTAGTGCAG,9980 fluorescence intensity (a.u.)
20,TCTCATTGACAAGCCAACAAACGCACAGTGTGACAAGCTCCGGAGTCACCTAGTGCAG,3600 fluorescence intensity (a.u.)
21,TATAATTGATTATTTTAATTTCTTTTGCTATTAATAGTCACGGAGTCACCTAGTGCAG,64700 fluorescence intensity (a.u.)

row,Sequence,binding signal
1,ATAATTAGTACCTTATAATAAGTAGCACAATCTTCGTGTTCGGAGTCACCTAGTGCAG,7900 fluorescence intensity (a.u.)
2,TTAAAATAATTGACAAGATAGATTAATATTTGGTATATCACGGAGTCACCTAGTGCAG,26400 fluorescence intensity (a.u.)
3,TTATAATTGTAAATTTTACAAATTAGTCCTCACCTGTTCTCGGAGTCACCTAGTGCAG,53400 fluorescence intensity (a.u.)
4,TAATATTTAATTTCTATCAACATCTGACTACTTAATATTGCGGAGTCACCTAGTGCAG,7790 fluorescence intensity (a.u.)
5,TTGATTGAGATGTGACTGGAAAGGTGTGTCAGTGCAGGCACGGAGTCACCTAGTGCAG,56800 fluorescence intensity (a.u.)
6,ATATGATATTTGTCCATCTTAATTGCTTATAAGCTGTATACGGAGTCACCTAGTGCAG,5090 fluorescence intensity (a.u.)
7,GATTAATTTAGAAATTTTGAATTCTATTACATAATGATCACGGAGTCACCTAGTGCAG,20600 fluorescence intensity (a.u.)
8,AAATAAATTTGAACTAAAATGAAAATTTGAAGGTATAGCACGGAGTCACCTAGTGCAG,12600 fluorescence intensity (a.u.)
9,ATTTGATTTTCTGTCTTTTCTTCAACTCGATTTTGTTAAACGGAGTCACCTAGTGCAG,8770 fluorescence intensity (a.u.)
10,AGTTTAATGGTGATAATATGATTTCAAAATCTGACAACCGCGGAGTCACCTAGTGCAG,12500 fluorescence intensity (a.u.)
11,AGTGATTAGTAGCAGCAGAAAGAGTGGAAGATTTAGAGGACGGAGTCACCTAGTGCAG,17800 fluorescence intensity (a.u.)
12,ATCTGTGTAGTCAATTATATTCTCCCTGGGGCCAAACGAACGGAGTCACCTAGTGCAG,4100 fluorescence intensity (a.u.)
13,ATTAATTATCAGTGAGCACAAGCCTGGCATGTAAATCATGCGGAGTCACCTAGTGCAG,24800 fluorescence intensity (a.u.)
14,ACTTGTAGTAATTTAATTTGAAATTCTGTTCTTGCCTCTGCGGAGTCACCTAGTGCAG,6760 fluorescence intensity (a.u.)
15,AATTAATTAATTAGCAATGCAGCATCGTCGATCATTGACCCGGAGTCACCTAGTGCAG,62500 fluorescence intensity (a.u.)
16,GACCTTATTTGCATTGATTGACCTTATTTGCATTGATTTTCGGAGTCACCTAGTGCAG,19600 fluorescence intensity (a.u.)
17,CTCCACTAATCCTACCAATTAACGAGTCGTACTCAATAATCGGAGTCACCTAGTGCAG,7550 fluorescence intensity (a.u.)
18,GATAATGGCCCTTAAATTGATTGCAACTCACGGTGATACACGGAGTCACCTAGTGCAG,44800 fluorescence intensity (a.u.)
19,ATGATTGTTGGAGCAAGGCCCAGCCCAAGGTAGCGTACATCGGAGTCACCTAGTGCAG,13400 fluorescence intensity (a.u.)
20,GTACTTGATAGTTCAGTGATAAGGGGTGTGATTTCAACCCCGGAGTCACCTAGTGCAG,4490 fluorescence intensity (a.u.)
21,ACAATCAATCAATCTTGCTTTCCATTCAAAGTCTTCATTTCGGAGTCACCTAGTGCAG,35000 fluorescence intensity (a.u.)
